In the library only some 10% were active in any assay of this set; here they are far more common.
HEK293 tox: kills HEK 293 cells; HEK 293 viability, ATP luminescence (CellTiter-Glo), 48-72 h; Potency, µM (titrated, usually from 115 µM), inactives show top-dose activity change, negative = cytotoxicity, actives largely listed as inhibitors; hit rate 6.6% among 94,000; AID 1345083; note: nearly all actives have a fitted effect of over 60% in size
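HEK 293 seeded at 250 cells/well receive compound via pintool. After 48 or 72 hr at 37 degree Celsius, 5% CO2 and 95% humidity, CellTiter-Glo is dispensed and luminescence read following 10 min at room temperature.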
NPR1 antag: human Npr1 receptor antagonism. Potency, µM (doses to about 46.3 µM), without a hit: at the highest dose activity change, negative = inhibition, most hits filed as inhibitors. HEK293 hNpr1 GloSensor cGMP, ANP-stimulated luminescence. hit rate 1.6% among 76,000. AID 1347048. P16066; calls by dose curve; note: nearly all actives have a fitted effect of over 60% in size
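Compound pre-incubated 30 min at room temperature on GloSensor-loaded HEK293 cells stably carrying hNpr1 and the pGS-40F cGMP biosensor. Stimulation uses hNppA at 0.1 nM final; luminescence is taken at baseline and 20 min post-agonist.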
GPT2 inh: inhibitors of human GPT2 alanine aminotransferase; hit rate 0.25% among 100,000; Recombinant GPT2, coupled pyruvate oxidase/HRP Amplex Red fluorescence; Q8TD30; AID 1671188; Potency, µM (series often up to 57.7 µM), inactives show top-dose activity change, negative = inhibition, usual class: inhibitors; note: nearly all actives have a fitted effect of over 60% in size
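Recombinant GPT2 (10ng/uL) with 250uM a-KG and 2mM L-alanine, 30 min at room temperature, in HEPES pH 7.5 buffer. Pyruvate detected by pyruvate oxidase/HRP/Amplex Red fluorescence after 30 min in the dark; AOA (50uM) as positive control.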
NIH3T3 tox: cytotoxic compounds in NIH 3T3 cells | NIH 3T3 viability, CellTiter-Glo ATP luminescence, 48-72 h | Potency, µM (highest dose often 96.7 µM), for the others: top-dose activity change, negative = cytotoxicity, actives largely listed as inhibitors | hit rate 4.3% among 94,000 | AID 1345082; note: nearly all actives have a fitted effect of over 55% in size
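First NIH 3T3 cells are plated at 400 cells/well; next compound is pinned in; then plates incubate 48 or 72 hr at 37 °C; finally CellTiter-Glo is added and luminescence read after 10 min.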
FLuc inh: Photinus pyralis luciferase inhibition. P08659. purified P. pyralis luciferase, luminescence, biochemical. Potency, µM (doses to about 115 µM), actives largely listed as inhibitors. hit rate 2.5% among 76,000; note: nearly all actives have a fitted effect of over 65% in size
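Purified P. pyralis luciferase (10nM final) in 50mM Tris acetate pH 7.5, 10mM Mg acetate, 0.01% Tween-20, 0.05% BSA with 10uM D-luciferin and 10uM ATP. Compounds titrated qHTS. Luminescence imaged on CCD.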
Starred values were filed as active, the others as inactive; i = inactive; ? = inconclusive; · = not tested or not shown; ! = not confirmed by another sample; [ ] = remark or other dose. Unless noted, calls come from the whole dose curve; as a rule, active = well fitted curve in the direction sought with a large enough effect; inconclusive = small, poorly fitted or top-dose-only effect, or another doubt; inactive = no such curve, though single readings can be large; an effect the other way counts as inactive or inconclusive. % is set by controls: 0 for no effect and ±100 for the full control effect; potency is the fitted concentration of half-maximal effect.

SMILES	HEK293 tox	NPR1 antag	GPT2 inh	NIH3T3 tox	FLuc inh
O=C(c1ccc2[nH]ccc2c1)N1CCC(n2cc(-c3nc(-c4ccccc4)no3)nn2)C1 (stereo unspecified)	16µM*	7.9µM*	1%	?	?
OCCc1ccc(Nc2cnc3ccc(N4CCOCC4)nn23)cc1	-20%[172 µM]	4%[70.6 µM]	-11%[88.5 µM]	?	i
Cc1ccc(-c2ccccc2CN2CCN(C(=O)Nc3ccccc3)CC2)cc1Cl	32µM*	·	-4%	?	·
CCOc1cc(C(=O)N2CCC(Cc3nc(-c4cnccn4)no3)CC2)cc(OCC)c1OCC	-15%	-3%	?	?	i
O=C(CCc1ccnc(N2CCCC2)c1)N1CCN(c2cccc(Cl)c2)CC1	32µM*	-15%	i	?	i
COCCNC(=O)CCCN1C(=O)COc2ccc(C(=O)COc3ccc(Cl)cc3C)cc21	?	-17%	i	-19%	i
COc1cccc(CNC(=O)Cn2c(-c3ccc(F)cc3)nc(C)c(CCO)c2=O)c1	?	2%	i	?	i
O=C1c2c(nc(COc3ccc4c(c3)OCO4)n2Cc2ccccc2)NCCN1CC1CCOCC1	?	-1%	i	-27%	i
CC(C)CCN1CCC2(CC1)CC(=O)N(c1ccccc1)c1ccccc1O2	45µM*	?	-4%	?	i
Cc1ccc(-c2cccc(CN3CCCC(c4nc5ccc(F)cc5c(=O)[nH]4)C3)c2)c(C)c1 (stereo unspecified)	32µM*!	-5%	i	40µM*	i
COc1cccc(C(=O)N2CCN(c3ccc4ncc(-c5cccc(C(F)(F)F)c5)n4n3)CC2)c1	?	·	·	11µM*	·
COCc1nc2nc(-c3ccccc3)c(-c3ccc([S+](C)(=O)[O-])cc3)cc2n1C	i	·	-2%[88.5 µM]	89µM*	i
Cc1ccc(C2Cn3nnc(C(=O)N4CCC(C(=O)NCc5cccc(C)c5)CC4)c3CO2)cc1 (stereo unspecified)	3%	-1%	i	i	?
O=[S+]([O-])(NC1CCN(c2ccnc3ccnn23)C1)c1cccs1 (stereo unspecified)	71µM*	·	i	?	·
O=C(NC1CCCC1)N1CCC(C(=O)N2CCC(c3nc4ncccc4[nH]3)CC2)C1 (stereo unspecified)	-2%	·	?	-25%	·
O=C(c1nc2c(o1)CCN(Cc1ccc3c(c1)CCO3)CC2)N1CCOCC1	?	-1%[70.6 µM]	1%[88.5 µM]	-28%[138 µM]	i
COC1CCOC2(CCN(C(=O)NCCc3ccccc3)CC2)C1 (stereo unspecified)	5%	-3%	i	2%	28µM*
O=C(C[C@@H]1CCNC[C@@H]1Cc1cc(-c2ccccc2)on1)NCc1cccs1	89µM*	-3%[70.6 µM]	?	?	i
CN1Cc2cccn2CC1CNC(=O)c1ccnn1C (stereo unspecified)	4%	1%	i	-7%	i
Cc1cc(C)cc(C(=O)NC2CCN(c3cc(-c4ccc(F)cc4)[nH]n3)CC2)c1	?	2%	i	i	i
Cn1ncc2c(C(=O)NC3CC3)cc(-c3cc(Cl)cc(Cl)c3)nc21	i	·	-12%	i	·
CC(C)c1nc(N2CCCC2)ncc1C(=O)O	13%	4%	i	i	i
O=C(C1CCN(S(=O)(=O)N2CCOCC2)CC1)N1CCC(CCOc2ccc(F)cc2)C1 (stereo unspecified)	45µM*	·	-10%	?	·
O=C(Cc1ccccc1)N1C[C@@H](CO)[C@@H]2Oc3ccc(Cl)cc3[C@@H]21	79µM*	·	·	?	·
O=C(Nc1ccc(F)cc1)c1ccc2c(c1)OCCN(C1CCC1)C2	?	-18%[70.6 µM]	4%[88.5 µM]	?	45µM*
Cc1ccc(Nc2ccnc(N3CCCC3C(=O)NCCCc3ccccc3)n2)cc1 (stereo unspecified)	40µM*	·	i	?	·
